How the values were obtained:
Assay in all cases: log2 ratio of Biotin-Ahx-Ub-VS probe labelling (fragment/DMSO); higher = less target engagement (more negative = stronger competition), active = hit call of the paper (q ≤ 0.05, log2 ratio ≤ -1)
Conditions in all cases: compound concentration: 200 uM; treatment time: 3 h
USP19 = target: T1, USP19 (UniProt O94966)
T1 sequence (whole entry): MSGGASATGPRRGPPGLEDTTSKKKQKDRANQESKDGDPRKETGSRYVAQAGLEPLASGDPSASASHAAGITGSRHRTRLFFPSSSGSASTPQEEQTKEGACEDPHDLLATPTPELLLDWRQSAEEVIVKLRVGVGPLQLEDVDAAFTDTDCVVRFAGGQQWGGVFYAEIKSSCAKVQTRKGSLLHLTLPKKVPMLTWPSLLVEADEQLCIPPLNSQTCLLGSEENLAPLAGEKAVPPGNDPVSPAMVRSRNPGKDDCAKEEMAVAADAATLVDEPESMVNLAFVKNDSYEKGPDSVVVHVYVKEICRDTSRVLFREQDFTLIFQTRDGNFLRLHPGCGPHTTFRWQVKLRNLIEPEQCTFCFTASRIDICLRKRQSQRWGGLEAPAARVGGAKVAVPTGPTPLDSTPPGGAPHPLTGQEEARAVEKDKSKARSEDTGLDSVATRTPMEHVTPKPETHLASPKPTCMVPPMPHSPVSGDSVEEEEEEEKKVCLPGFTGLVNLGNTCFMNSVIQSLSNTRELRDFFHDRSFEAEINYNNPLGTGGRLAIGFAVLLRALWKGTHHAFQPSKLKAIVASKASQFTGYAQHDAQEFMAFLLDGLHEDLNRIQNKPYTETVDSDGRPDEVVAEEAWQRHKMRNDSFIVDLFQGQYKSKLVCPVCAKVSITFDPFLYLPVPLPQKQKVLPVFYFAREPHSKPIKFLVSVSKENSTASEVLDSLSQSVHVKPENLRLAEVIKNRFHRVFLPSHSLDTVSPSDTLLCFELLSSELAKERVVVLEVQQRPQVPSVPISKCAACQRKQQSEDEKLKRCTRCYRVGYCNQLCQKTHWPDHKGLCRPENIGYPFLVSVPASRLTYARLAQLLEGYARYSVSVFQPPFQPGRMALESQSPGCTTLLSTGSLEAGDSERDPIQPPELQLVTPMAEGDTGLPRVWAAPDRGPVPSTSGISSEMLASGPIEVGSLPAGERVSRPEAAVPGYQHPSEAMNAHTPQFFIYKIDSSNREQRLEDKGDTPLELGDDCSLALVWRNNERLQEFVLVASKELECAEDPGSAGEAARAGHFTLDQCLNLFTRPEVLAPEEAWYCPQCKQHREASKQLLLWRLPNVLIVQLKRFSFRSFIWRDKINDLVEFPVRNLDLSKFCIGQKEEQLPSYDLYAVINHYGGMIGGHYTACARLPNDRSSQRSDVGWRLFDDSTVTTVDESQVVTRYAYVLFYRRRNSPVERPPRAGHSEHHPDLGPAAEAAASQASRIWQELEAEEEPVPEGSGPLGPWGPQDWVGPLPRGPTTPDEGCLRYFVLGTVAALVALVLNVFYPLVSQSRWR
Procedure, shortened: (§1)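 HEK293T lysate in Tris/CHAPS/IGEPAL buffer with protease inhibitors (495 µg per sample) was given fragment at 200 µM or vehicle for 3 h, in triplicate. It then received Biotin-Ahx-Ub-VS at 0.5 µM final for 1 h. Labelled DUBs were NeutrAvidin-enriched, digested with LysC and trypsin, and run by diaPASEF LC-MS/MS. Values are average log2 fragment/vehicle ratios by unpaired t-test on global-median-normalised Spectronaut quantities of proteins with ≥2 unique peptides.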

USP22 = target: T2, USP22 (UniProt Q9UPT9)
T2 sequence (whole entry): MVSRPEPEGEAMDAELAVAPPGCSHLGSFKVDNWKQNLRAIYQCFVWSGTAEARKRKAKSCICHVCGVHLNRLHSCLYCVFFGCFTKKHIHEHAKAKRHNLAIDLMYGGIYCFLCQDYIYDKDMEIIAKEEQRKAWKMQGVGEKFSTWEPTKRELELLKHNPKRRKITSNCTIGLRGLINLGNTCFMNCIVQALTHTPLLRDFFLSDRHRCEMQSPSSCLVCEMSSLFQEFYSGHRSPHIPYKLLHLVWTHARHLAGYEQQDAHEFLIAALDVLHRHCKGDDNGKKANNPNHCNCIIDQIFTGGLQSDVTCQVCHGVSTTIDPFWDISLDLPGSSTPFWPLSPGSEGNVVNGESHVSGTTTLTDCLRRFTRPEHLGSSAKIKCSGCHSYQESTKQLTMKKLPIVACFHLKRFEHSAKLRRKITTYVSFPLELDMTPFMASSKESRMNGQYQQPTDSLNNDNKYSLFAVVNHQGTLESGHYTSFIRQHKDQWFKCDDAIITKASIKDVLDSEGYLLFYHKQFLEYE
Procedure, shortened: as §1

USP24 = USP24 (UniProt Q9UPU5)
Chain of USP24 (Q9UPU5 whole entry): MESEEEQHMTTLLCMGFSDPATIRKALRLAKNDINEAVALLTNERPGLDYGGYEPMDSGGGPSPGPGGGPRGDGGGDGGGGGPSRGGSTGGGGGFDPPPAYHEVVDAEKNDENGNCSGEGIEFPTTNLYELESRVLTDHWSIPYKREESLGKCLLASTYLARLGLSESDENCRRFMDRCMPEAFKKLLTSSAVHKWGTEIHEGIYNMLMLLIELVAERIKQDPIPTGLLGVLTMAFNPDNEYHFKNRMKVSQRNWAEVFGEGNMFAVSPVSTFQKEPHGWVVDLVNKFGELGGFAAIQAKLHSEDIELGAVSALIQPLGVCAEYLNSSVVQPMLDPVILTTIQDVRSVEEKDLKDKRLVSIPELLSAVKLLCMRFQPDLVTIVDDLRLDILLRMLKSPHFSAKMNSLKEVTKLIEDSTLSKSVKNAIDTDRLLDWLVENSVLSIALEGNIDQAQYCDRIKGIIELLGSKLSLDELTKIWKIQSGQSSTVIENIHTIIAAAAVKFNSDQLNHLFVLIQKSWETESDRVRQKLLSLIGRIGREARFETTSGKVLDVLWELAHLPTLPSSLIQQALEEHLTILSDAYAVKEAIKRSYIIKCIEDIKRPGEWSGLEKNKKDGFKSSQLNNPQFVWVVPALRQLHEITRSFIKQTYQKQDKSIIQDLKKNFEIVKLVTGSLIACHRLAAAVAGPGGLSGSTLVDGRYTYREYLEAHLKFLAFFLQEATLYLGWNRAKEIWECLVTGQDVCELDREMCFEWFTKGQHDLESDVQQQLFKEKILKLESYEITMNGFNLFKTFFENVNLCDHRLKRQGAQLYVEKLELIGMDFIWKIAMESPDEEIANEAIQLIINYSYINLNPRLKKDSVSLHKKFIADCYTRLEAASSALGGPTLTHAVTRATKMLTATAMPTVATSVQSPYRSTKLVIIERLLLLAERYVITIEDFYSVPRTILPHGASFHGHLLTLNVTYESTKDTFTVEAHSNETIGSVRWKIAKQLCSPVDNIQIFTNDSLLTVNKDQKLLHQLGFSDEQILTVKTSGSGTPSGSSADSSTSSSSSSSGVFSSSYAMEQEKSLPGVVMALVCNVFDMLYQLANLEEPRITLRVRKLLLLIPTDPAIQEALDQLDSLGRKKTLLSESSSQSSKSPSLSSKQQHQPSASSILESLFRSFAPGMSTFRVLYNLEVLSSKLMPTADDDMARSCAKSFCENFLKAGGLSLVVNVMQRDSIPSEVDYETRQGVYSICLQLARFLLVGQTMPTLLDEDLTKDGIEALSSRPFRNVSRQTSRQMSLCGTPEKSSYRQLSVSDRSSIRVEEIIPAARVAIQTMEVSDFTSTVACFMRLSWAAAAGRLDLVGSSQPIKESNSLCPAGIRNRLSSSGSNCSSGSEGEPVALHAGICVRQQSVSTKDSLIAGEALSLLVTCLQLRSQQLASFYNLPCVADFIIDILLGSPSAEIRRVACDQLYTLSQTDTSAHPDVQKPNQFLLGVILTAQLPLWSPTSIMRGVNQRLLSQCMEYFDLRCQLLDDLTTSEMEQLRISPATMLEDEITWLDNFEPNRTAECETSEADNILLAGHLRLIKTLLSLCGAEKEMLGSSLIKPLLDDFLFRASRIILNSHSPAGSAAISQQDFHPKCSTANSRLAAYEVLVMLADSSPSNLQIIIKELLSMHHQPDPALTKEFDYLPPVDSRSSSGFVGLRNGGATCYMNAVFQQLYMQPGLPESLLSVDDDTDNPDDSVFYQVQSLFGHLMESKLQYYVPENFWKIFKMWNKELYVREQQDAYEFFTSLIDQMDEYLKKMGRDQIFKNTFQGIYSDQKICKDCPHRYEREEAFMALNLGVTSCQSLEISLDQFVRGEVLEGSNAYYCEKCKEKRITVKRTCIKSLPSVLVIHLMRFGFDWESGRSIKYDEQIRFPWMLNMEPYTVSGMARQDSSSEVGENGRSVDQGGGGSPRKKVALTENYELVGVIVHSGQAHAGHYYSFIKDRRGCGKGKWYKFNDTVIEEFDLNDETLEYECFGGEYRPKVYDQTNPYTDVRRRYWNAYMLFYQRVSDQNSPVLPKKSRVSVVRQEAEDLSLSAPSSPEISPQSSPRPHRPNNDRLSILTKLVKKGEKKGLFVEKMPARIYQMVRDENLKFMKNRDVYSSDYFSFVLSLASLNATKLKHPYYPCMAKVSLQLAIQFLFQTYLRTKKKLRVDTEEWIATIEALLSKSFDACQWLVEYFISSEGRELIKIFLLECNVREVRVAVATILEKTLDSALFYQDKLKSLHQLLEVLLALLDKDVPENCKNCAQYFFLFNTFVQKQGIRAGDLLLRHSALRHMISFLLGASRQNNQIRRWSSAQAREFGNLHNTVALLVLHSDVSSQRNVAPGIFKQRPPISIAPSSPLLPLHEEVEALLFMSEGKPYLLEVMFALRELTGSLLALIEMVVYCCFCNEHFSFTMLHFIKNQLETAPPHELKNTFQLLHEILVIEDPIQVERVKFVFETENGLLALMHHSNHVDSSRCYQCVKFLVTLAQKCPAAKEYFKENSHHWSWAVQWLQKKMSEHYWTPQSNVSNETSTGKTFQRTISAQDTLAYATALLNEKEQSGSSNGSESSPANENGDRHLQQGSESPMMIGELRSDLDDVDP
Procedure, shortened: as §1

USP25 = target: T3, USP25 (UniProt Q9UHP3)
T3 sequence (whole entry): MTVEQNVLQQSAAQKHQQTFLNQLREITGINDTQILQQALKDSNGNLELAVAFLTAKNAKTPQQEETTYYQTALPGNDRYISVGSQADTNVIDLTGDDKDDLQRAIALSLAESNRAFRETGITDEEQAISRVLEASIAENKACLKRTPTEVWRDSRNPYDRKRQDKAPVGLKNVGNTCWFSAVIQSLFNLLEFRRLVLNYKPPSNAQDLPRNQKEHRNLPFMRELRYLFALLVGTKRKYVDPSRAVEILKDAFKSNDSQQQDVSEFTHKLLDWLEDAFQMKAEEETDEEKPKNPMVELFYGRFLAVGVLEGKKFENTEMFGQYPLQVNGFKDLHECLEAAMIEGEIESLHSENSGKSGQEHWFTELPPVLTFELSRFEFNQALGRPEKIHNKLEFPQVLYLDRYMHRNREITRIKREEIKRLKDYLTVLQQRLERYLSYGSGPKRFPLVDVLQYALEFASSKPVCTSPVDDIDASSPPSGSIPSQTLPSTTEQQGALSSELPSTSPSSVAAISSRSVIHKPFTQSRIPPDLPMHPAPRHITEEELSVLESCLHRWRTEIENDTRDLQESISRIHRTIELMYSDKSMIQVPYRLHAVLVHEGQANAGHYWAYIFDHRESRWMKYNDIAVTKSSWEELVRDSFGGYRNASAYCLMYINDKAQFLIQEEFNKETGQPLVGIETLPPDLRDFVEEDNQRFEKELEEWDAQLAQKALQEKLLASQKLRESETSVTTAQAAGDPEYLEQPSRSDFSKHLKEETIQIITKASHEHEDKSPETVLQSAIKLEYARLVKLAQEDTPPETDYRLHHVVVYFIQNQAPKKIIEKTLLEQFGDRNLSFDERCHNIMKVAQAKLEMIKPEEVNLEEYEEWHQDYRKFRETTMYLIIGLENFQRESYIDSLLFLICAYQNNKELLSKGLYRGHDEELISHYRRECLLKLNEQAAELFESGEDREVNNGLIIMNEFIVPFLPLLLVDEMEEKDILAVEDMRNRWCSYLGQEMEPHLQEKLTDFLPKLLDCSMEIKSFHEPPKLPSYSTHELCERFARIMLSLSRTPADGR
Procedure, shortened: as §1

USP28 = target: T4, USP28 (UniProt Q96RU2)
T4 sequence (whole entry): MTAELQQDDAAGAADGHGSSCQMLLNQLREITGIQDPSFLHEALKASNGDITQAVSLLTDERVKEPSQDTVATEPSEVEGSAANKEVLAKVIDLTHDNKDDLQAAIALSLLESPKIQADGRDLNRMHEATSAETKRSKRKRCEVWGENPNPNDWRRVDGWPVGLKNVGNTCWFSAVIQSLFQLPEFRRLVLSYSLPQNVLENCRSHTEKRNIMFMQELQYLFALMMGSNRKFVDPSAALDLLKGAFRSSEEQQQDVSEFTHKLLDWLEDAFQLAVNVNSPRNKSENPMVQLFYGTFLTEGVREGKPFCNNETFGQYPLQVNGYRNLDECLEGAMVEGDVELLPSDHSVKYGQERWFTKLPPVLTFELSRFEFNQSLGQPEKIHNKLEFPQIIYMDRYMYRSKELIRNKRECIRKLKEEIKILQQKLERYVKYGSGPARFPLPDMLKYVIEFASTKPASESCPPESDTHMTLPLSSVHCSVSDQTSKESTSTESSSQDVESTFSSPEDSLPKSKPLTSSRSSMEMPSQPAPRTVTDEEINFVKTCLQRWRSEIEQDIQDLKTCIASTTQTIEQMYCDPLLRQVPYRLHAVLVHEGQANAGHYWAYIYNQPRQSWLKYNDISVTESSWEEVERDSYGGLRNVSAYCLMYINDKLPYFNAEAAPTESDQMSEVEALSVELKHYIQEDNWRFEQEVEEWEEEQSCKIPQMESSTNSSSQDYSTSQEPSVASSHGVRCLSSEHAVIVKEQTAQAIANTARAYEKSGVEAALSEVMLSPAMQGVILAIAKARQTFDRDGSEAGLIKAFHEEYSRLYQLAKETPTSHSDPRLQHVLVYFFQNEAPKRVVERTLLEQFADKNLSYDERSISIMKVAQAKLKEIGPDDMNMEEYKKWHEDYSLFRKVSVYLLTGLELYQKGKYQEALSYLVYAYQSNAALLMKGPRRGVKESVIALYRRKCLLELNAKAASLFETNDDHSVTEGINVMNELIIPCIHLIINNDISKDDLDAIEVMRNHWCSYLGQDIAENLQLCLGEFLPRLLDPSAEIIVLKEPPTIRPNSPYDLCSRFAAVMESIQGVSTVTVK
Procedure, shortened: as §1

Measured: log2 ratio of Biotin-Ahx-Ub-VS probe labelling

O=C(CCl)N1CCN2C(=O)CCC2C1 (stereo not given)
inactive: USP19 0.0407 | USP22 -0.0658 | USP24 0.14 | USP25 -0.508 | USP28 -0.38

From the supplement of paper PMC11732987, “Enantioselective OTUD7B fragment discovery through chemoproteomics screening and high-throughput optimisation” (Communications Chemistry, 2025)
